Source: the supplement of paper PMC12636033
± gives the standard deviation of the averaged measurements. Whole data set: some 33,000 sequences, median “E-score (rank enrichment, -0.5 to 0.5)” near -0.0068, cut for the highest 2% near 0.24. Shown is part of a subset that was picked to be rich in the highest values.

Test system: muMax20 (Max(13-93) K31hArg/K57hArg, M65Nle)
Assay: PBM 8-mer E-score (E-score (rank enrichment, -0.5 to 0.5)); higher = stronger preferential binding
Protocol: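 Protein binding microarray (universal PBM chip covering all 10-mers in fixed probe flanks) with chemically synthesized human Max(13-93) bHLH-LZ analogs (not full-length Max) bearing noncanonical residues (hArg, Tha, Aib, Nle at 65) and aromatic Cys staples. Read-out per 8-mer (and its reverse complement): E-score (rank-based enrichment, -0.5 to 0.5) and Z-score of median probe intensity.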

| Sequence | PBM 8-mer E-score |
| --- | --- |
| TAAGGGAA | 0.0705 ± 0.073 |
| AGTGTGTG | 0.0857 ± 0.065 |
| CCCGTGAG | -0.289 ± 0.015 |
| TAGTATGA | 0.247 ± 0.067 |
| ATTTTATA | 0.231 ± 0.038 |
| GATGTTGA | -0.00209 ± 0.012 |
| GATGATTA | 0.0475 ± 0.008 |
| AATATATA | 0.235 ± 0.04 |
| CAACGTGG | 0.11 ± 0.046 |
| CAATCGTA | 0.18 ± 0.038 |
| ATATTACA | 0.137 ± 0.011 |
| ACCGACCA | 0.0471 ± 0.002 |
| ATGGATAA | 0.163 ± 0.05 |
| AATTAAGA | 0.253 ± 0.013 |
| ATGTATCA | 0.135 ± 0.08 |
| ACATGAAT | 0.24 ± 0.04 |
| GAGCCTAA | -0.0774 ± 0.0028 |
| ATCTACTG | -0.00673 ± 0.085 |
| TAATGGTA | 0.193 ± 0.013 |
| AGGTGACG | -0.141 ± 0.091 |
| AAAGCATT | 0.1 ± 0.0071 |
| CTATTAGA | -0.0357 ± 0.074 |
| GAGGACCC | -0.228 ± 0.037 |
| AACTTCTT | 0.155 ± 0.031 |
| AAAGACGA | 0.246 ± 0.0064 |

| Sequence | PBM 8-mer E-score |
| --- | --- |
| GTTTTGTA | 0.254 ± 0.012 |
| AAACGGAA | -0.0336 ± 0.073 |
| CAGATGTA | 0.138 ± 0.011 |
| GGATATTA | 0.125 ± 0.09 |
| AAGCTTAG | 0.0465 ± 0.086 |
| GAACTTTA | -0.157 ± 0.037 |
| CACGTGCA | 0.451 ± 0.049 |
| AACCATTA | 0.269 ± 0.0088 |
| AACGCCCA | -0.077 ± 0.015 |
| ACGTGTTA | 0.321 ± 0.015 |
| ATCATGTA | 0.108 ± 0.027 |
| CGAGTTTC | 0.112 ± 0.043 |
| GCCCTACA | -0.127 ± 0.021 |
| CTCGAGGA | -0.0146 ± 0.017 |
| ACATGCGC | 0.17 ± 0.0097 |
| GATCTATA | -0.0926 ± 0.0098 |
| GTTATAAC | 0.187 ± 0.11 |
| AATATAAT | 0.156 ± 0.065 |
| AGCATGTC | 0.0591 ± 0.078 |
| AATAAAAA | 0.266 ± 0.015 |
| TCTGACAA | -0.0236 ± 0.026 |
| ACGTGTAT | 0.386 ± 0.031 |
| ATGATATG | 0.21 ± 0.12 |
| GATAAATA | 0.149 ± 0.036 |
| CTACTAAC | 0.237 ± 0.013 |

| Sequence | PBM 8-mer E-score |
| --- | --- |
| ATAAATAA | 0.231 ± 0.0076 |
| AGCCTATA | 0.25 ± 0.083 |
| ATAACACG | 0.251 ± 0.014 |
| ATGCATGC | 0.198 ± 0.11 |
| ACTACACA | 0.315 ± 0.053 |
| ACATGTCC | 0.132 ± 0.091 |
| GGGCAAAA | -0.107 ± 0.024 |
| CCTCGATC | -0.0647 ± 0.046 |
| ATAGAGCA | -0.146 ± 0.024 |
| ACTTCAAC | 0.11 ± 0.041 |
| AGACCCCA | 0.177 ± 0.046 |
| AAAAGACC | 0.0838 ± 0.031 |
| ATGCCTGG | -0.0874 ± 0.034 |
| ATTATTAC | 0.255 ± 0.028 |
| CGAGTACC | -0.134 ± 0.016 |
| CACACGCA | 0.0877 ± 0.054 |
| ACAATACC | 0.237 ± 0.02 |
| AACTCCAG | -0.117 ± 0.049 |
| AGCACGCG | 0.238 ± 0.13 |
| CTCCCGTA | 0.0488 ± 0.069 |
| ACTTTCTG | -0.00396 ± 0.12 |
| ACTACTTA | 0.114 ± 0.13 |
| CAATGTAC | 0.115 ± 0.019 |
| GGCATGCA | 0.106 ± 0.091 |
| ATCTTGAC | 0.00194 ± 0.029 |

| Sequence | PBM 8-mer E-score |
| --- | --- |
| ATCCTTTG | 0.0245 ± 0.09 |
| AACTTCTC | -0.0128 ± 0.016 |
| CCGTTAAA | -0.00804 ± 0.013 |
| CCCTTGTA | 0.0442 ± 0.13 |
| AACTCCTT | 0.132 ± 0.07 |
| GTAATACA | 0.182 ± 0.082 |
| AAACTTGA | 0.241 ± 0.0031 |
| CATAACAA | 0.147 ± 0.03 |
| GCATTAAC | 0.0389 ± 0.091 |
| ATTAAACC | 0.164 ± 0.03 |
| ATAGCTGG | -0.243 ± 0.062 |
| TACGGCTA | -0.0274 ± 0.029 |
| CAAAACTA | 0.132 ± 0.15 |
| ATAAATTA | 0.262 ± 0.08 |
| GTCGTACA | 0.242 ± 0.13 |
| TTACTAAA | 0.123 ± 0.07 |
| ACACTGCC | -0.0509 ± 0.054 |
| ACCCCTCC | 0.155 ± 0.011 |
| CACGCGAG | 0.0936 ± 0.048 |
| GGGCCACA | -0.0874 ± 0.078 |
| AAGCGTCC | -0.0322 ± 0.057 |
| AACACGGT | -0.129 ± 0.055 |
| CTGATTAA | 0.0981 ± 0.079 |
| AATAAAGG | 0.0493 ± 0.095 |
| AAGATATA | 0.26 ± 0.041 |

| Sequence | PBM 8-mer E-score |
| --- | --- |
| CCTTACGC | 0.0271 ± 0.0015 |
| AAAAATGG | 0.153 ± 0.002 |
| CATGAATG | 0.126 ± 0.15 |
| GTTCACAA | -0.0567 ± 0.038 |
| AAGTCACA | 0.029 ± 0.056 |
| TAGATACA | 0.143 ± 0.12 |
| CAGTTGTC | -0.0724 ± 0.03 |
| CAAAAGGC | 0.0129 ± 0.021 |
| ATGTTTGC | 0.119 ± 0.034 |
| AAGTATAA | 0.215 ± 0.033 |
| ACTCCATG | -0.0772 ± 0.0052 |
| GCGGTTGA | -0.134 ± 0.11 |
| ATTCTAGC | -0.0188 ± 0.08 |
| AGCCCAAG | -0.08 ± 0.11 |
| AACTCCCG | -0.034 ± 0.042 |
| AACGTGAG | 0.0485 ± 0.088 |
| ATTTATTA | 0.132 ± 0.06 |
| AAAGTATA | 0.315 ± 0.012 |
| ACTAATAG | 0.191 ± 0.025 |
| TGGAGACA | -0.0387 ± 0.082 |
| CTACAAAA | 0.0991 ± 0.063 |
| CAAGCCAA | -0.034 ± 0.1 |
| GTTAATAA | 0.227 ± 0.066 |
| AACAATAG | 0.0278 ± 0.047 |
| ATAATGTA | 0.276 ± 0.0095 |

| Sequence | PBM 8-mer E-score |
| --- | --- |
| ACCATACA | 0.144 ± 0.051 |
| GTATATAA | 0.202 ± 0.069 |
| CGATATTC | -0.032 ± 0.1 |
| TAAGATTA | 0.129 ± 0.04 |
| CCTTTCAC | 0.116 ± 0.056 |
| GGGCCCCC | -0.386 ± 0.075 |
| CAATTCCA | -0.00806 ± 0.02 |
| CGTATAGA | 0.0652 ± 0.077 |
| CAAGGTGG | -0.0168 ± 0.088 |
| GTAACGTA | 0.0209 ± 0.03 |
| AATGATGT | 0.0444 ± 0.087 |
| AGTATAGC | -0.0321 ± 0.19 |
| ATTTCAAG | 0.104 ± 0.023 |
| ATGTGAAA | 0.317 ± 0.057 |
| AAAAACGC | 0.0604 ± 0.015 |
| CAATCACG | 0.288 ± 0.039 |
| TACAATAA | 0.33 ± 0.008 |
| CGGTATGA | -0.017 ± 0.021 |
| ACCTATAC | 0.0268 ± 0.14 |
| CAATTGTG | 0.0641 ± 0.093 |
| GATGCTAA | -0.0557 ± 0.067 |
| AAATTGAC | -0.0252 ± 0.075 |
| ATATTGAT | 0.25 ± 0.047 |
| CATATTAC | 0.0522 ± 0.03 |
| ACTGGATC | -0.0849 ± 0.029 |

| Sequence | PBM 8-mer E-score |
| --- | --- |
| CTCTATTC | 0.00532 ± 0.064 |
| TAGTACTA | 0.0405 ± 0.17 |
| ACGTGCAT | 0.33 ± 0.053 |
| GTAGAATA | 0.235 ± 0.044 |
| AAAAACGG | -0.048 ± 0.14 |
| ACGTGACC | 0.302 ± 0.02 |
| AAGCACGG | -0.0498 ± 0.039 |
| ATGACTGG | -0.0322 ± 0.039 |
| CACGCGTG | 0.314 ± 0.11 |
| AACGTGCG | 0.129 ± 0.053 |
| ATGCATCG | 0.0165 ± 0.083 |
| CAGGGCAC | -0.0777 ± 0.0056 |
| CGCCCTGA | -0.0272 ± 0.05 |
| GCAGCCAC | -0.0591 ± 0.03 |
| ATACACAG | 0.0766 ± 0.089 |
| CTAAGGTA | 0.0373 ± 0.061 |
| AATCAGCC | -0.00374 ± 0.048 |
| ATACACAT | 0.318 ± 0.0071 |
| CGCATAAC | 0.153 ± 0.039 |
| CTTATGGA | -0.0576 ± 0.026 |
| ATTGCAGA | -0.0371 ± 0.034 |
| AGTGTGAA | 0.254 ± 0.011 |
